The sample as a whole holds a higher share of hits than the screen did.
HT1080 IDH1KD tx: qHTS for induction of synthetic lethality in tumor cells producing 2HG: qHTS for the HT-1080-IDH1KD cell line; 360,000 tested, 2% active; Potency, µM (doses to about 46.1 µM), for the others: top-dose activity, negative = toxicity, most hits filed as cytotoxic; HT-1080 IDH1 knockdown viability, ATP luminescence, 48 h;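 further: potency means the concentration at half of the fitted maximal effect; 0% = DMSO wells and -100% = cell-free medium wells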
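After a 2 h attachment period, IDH1KD HT-1080 cells took pin-transferred compound for 48 h at 37 °C; ATP-based luminescence after 10 min room-temperature reagent incubation reported viability.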
ALOX12 inh: Primary qHTS assay for inhibitors of human arachidonate 12S-lipoxygenase (ALOX12): Round 2 | Polyunsaturated fatty acid lipoxygenase ALOX12 (Homo sapiens), P18054 | purified 12hLO, xylenol orange hydroperoxide absorbance | Potency, µM (series often up to 108 µM), inactives show top-dose activity change, negative = inhibition, actives largely listed as inhibitors | 580,000 tested, 1.1% active; further: potency means the concentration at half of the fitted maximal effect
Target sequence (P18054 whole entry, looked up): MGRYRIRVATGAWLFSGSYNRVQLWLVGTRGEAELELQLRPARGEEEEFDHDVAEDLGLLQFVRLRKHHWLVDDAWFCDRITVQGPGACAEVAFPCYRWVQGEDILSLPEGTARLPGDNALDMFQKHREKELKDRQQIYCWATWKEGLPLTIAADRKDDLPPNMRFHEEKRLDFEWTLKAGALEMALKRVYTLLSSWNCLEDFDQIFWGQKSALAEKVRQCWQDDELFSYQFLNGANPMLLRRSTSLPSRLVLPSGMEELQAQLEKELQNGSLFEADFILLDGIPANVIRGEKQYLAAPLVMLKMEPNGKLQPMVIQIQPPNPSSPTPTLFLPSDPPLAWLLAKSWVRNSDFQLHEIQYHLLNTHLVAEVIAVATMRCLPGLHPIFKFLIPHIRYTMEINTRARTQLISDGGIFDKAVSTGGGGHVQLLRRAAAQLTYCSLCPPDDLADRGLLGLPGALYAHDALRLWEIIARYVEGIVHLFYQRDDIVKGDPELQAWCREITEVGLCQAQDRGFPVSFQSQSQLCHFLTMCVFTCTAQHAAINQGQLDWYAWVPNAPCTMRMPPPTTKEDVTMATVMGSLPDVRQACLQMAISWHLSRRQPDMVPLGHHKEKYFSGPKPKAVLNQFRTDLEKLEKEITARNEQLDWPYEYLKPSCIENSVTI
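Purified human 12hLO (150 nM final) in 25 mM Hepes, 0.01% Triton X-100, pH 7.0 was preincubated 15 min at room temperature with compound. Then 40 uM arachidonic acid was added, 30 min. Hydroperoxide was read by Fe-XO absorbance ratio 573/405 nm.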
TDP1 cell CPT: qHTS for Inhibitors of human tyrosyl-DNA phosphodiesterase 1 (TDP1): qHTS in cells in presence of CPT | 420,000 tested, 12% active | Potency, µM (doses to about 46.2 µM), inactives show top-dose activity change, negative = growth inhibition, most hits filed as inhibitors | AID 686979, 2013 | chicken DT40 Tdp1-/-;hTDP1 cells + 20 nM CPT, ATP luminescence, 48 h; further: potency means the concentration at half of the fitted maximal effect; nearly all actives have a fitted effect of over 55% in size
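Cell growth measured by CellTiter-Glo luminescence after a minimum 48 h, 37 C compound exposure with 20 nM CPT in Tdp1-knockout DT40 cells stably expressing hTDP1, seeded 400/well; qHTS titration format.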
DT40 TDP1 no CPT: qHTS for Inhibitors of human tyrosyl-DNA phosphodiesterase 1 (TDP1): qHTS in cells in absence of CPT. DT40 Tdp1-/- hTDP1 cells, no CPT, ATP luminescence, 48 h. Potency, µM (series often up to 46.2 µM), for inactives: at the highest dose activity change, negative = growth inhibition, usual class: inhibitors. 420,000 tested, 15% active; further: potency means the concentration at half of the fitted maximal effect; nearly all actives have a fitted effect of over 55% in size
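Growth kinetics read by CellTiter-Glo luminescence after ≥48 hr at 37 °C. Cells: DT40 Tdp1-/- stably carrying human TDP1, 400 per well, compound exposure in the absence of CPT (DMSO vehicle).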
HT1080NT lethal: qHTS for induction of synthetic lethality in tumor cells producing 2HG: qHTS for the HT-1080-NT fibrosarcoma cell line | Potency, µM (doses to about 46.1 µM), without a hit: at the highest dose activity, negative = less viability, actives largely listed as cytotoxic | HT-1080-NT fibrosarcoma viability, CellTiter-Glo ATP luminescence, 48 h | AID 686970, 2013 | 360,000 tested, 1.6% active;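 further: NT is the 2HG producing partner of a matched IDH1 knockdown line; potency means the concentration at half of the fitted maximal effect; 0% = DMSO-treated cells and -100% = media-only wells without cells; nearly all actives have a fitted effect of over 55% in size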
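Toxicity toward the 2HG-producing NT line was scored as %Activity, normalised to DMSO and no-cell wells, from CellTiter-Glo luminescence after 48 hours' treatment.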
IL-1B inflam inh: qHTS for Inhibitors of Inflammasome Signaling: IL-1-beta AlphaLISA Primary Screen; activity change, % at 57.5 µM; THP-1 LPS/ATP IL-1B secretion, AlphaLISA, 16 h; stronger effect = lower value; 360,000 tested, 4.7% active; AID 743279, 2014; in the data active means activity change below about -50%; inconclusive means mostly about -30% to -49%
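THP-1 cells pretreated 1 hr with compounds (up to 57.5 uM final), then stimulated with LPS (250 ng/mL final) plus ATP (1.25 mM final); secreted IL-1B measured by AlphaLISA after 16 hr, decreased signal indicating inhibition.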
* marks the source's active call; other numbers are inactive results; ? = inconclusive; . = no result given; [ ] = another dose, or the depositor's remark. Unless noted, the call rests on the fitted dose curve; in most records, active means well fitted curve in the direction sought with a large enough effect; inconclusive means small, poorly fitted or top-dose-only effect, or another doubt; inactive means no such curve, though single readings can be large; an effect the other way counts as inactive or inconclusive. Unless noted, on the % scale 0 is the no-effect control and ±100 the full control effect.

SMILES | HT1080 IDH1KD tx | ALOX12 inh | TDP1 cell CPT | DT40 TDP1 no CPT | HT1080NT lethal | IL-1B inflam inh
NC(=O)COC(=O)c1ccc(S(=O)(=O)NCc2ccco2)cc1 | 20.9% | -0.6% | -6.7% | -22.9% | 8.4% | -7.4
CCOc1cc(C=NN=C2c3ccccc3-c3ccccc32)ccc1O | ? | ? | ? | 18.4µM* | -28.4% | -17.1
CCCCn1c(CNC(=O)C23CC4CC(CC(C4)C2)C3)nnc1SC(C)CC (stereo unspecified) | ? | ? | 23.1µM* | 20.6µM* | ? | -16.2
O=c1[nH]c(SCCOc2cccc3ccccc23)nc2ccccc12 | 6.8% | -6.3% | ? | 7.31µM* | ? | 19.5
O=C(Nc1ccc2nn(-c3ccccc3)nc2c1)c1cc2ccccc2o1 | . | -5.7% | ? | 14.6µM* | . | .
CC(C)(O)CCc1cccc(C(=O)NCCOc2cccc3cccnc23)c1 | . | 12.6% | . | . | . | .
Cc1cccc(-n2nnc(C(=O)NC3CCCc4ccccc43)c2N)c1 (stereo unspecified) | ? | 45.5% | ? | 18.4µM* | -8.8% | -16.4
N#CC1=C2N=C(N)c3ccccc3N2C2=C(C(=O)CCC2)C1c1ccc(Cl)cc1 (stereo unspecified) | -14.3% | 284.5% | 20.6µM* | 16.4µM* | -2.4% | -5.2
Cc1ccc(NC(=O)CC2=NC(=O)C(CC(=O)Nc3ccccc3F)S2)cc1 (stereo unspecified) | -9.8% | -12.1% | ? | 18.4µM* | -0.1% | -29.4
CCOc1ccccc1NC(=O)c1cc(OC(C)=O)cc(OC(C)=O)c1 | . | -19.4% | . | . | . | .
Cc1cscc1-c1ccc(C(=O)Nc2c(C)cccc2C)o1 | ? | ? | 3.66µM* | 4.61µM* | -28.8% | ?
COc1ccc(C2C=C(c3ccccc3)Nc3nc(NC(=O)/C=C/c4ccc(Cl)cc4)nn32)cc1 (stereo unspecified) | . | -5.2% | 14.6µM* | 11.6µM* | . | .
O=C(NCc1cccnc1N1CCOCC1)c1cnn(-c2ccc(F)cc2)c1-n1cccc1 | . | 12.0% | . | . | . | .
COc1cccc(OCc2cc(C3Nc4ccccc4C(=O)N3Cc3ccco3)ccc2OC)c1 (stereo unspecified) | -0.4% | -25.6% | ? | ? | -0.7% | -27.3
Cc1oc(-c2ccccc2)nc1CC(=O)Nc1ccc(S(=O)(=O)NC(C)C)cc1 | . | -3.0% | . | . | . | .
O=C(Nc1ccc2c(c1)OCCO2)C1CN(S(=O)(=O)C2CC2)CC12CCCCC2 (stereo unspecified) | . | 47.7% | . | . | . | .
Cc1oc2ccc(O)c(CN3CCOCC3)c2c1C(=O)Nc1ccccc1 | . | -16.5% | -14.6% | -3.8% | . | .
Cc1ccc(NC(=O)Cn2c(=O)oc3cc(S(=O)(=O)N4CCC(C)CC4)ccc32)cc1C | ? | 13.0%[57.4 µM] | 14.6µM* | ? | ? | 19.5
OCCCNC(=S)NCc1ccccc1 | . | 4.9% | . | . | . | .
C[n+]1ccc(/C=C/c2cc[n+](C)c3ccccc23)c2ccccc21 | . | . | 0.1µM* | 0.0794µM* | . | .
CN1C(=O)C2(Nc3ccccc3-c3nc4ccccc4n32)c2ccccc21 (stereo unspecified) | -4.9% | -8.6% | -19.9% | -27.8% | -4.7% | 0.0
Cc1ccccc1NC(=O)c1sc2nc(N3CCOCC3)c3c(c2c1N)CCCC3 | 0.5% | ? | ? | 7.31µM* | 5.1% | -15.2
Cc1cnc(Nc2nc3ccccc3o2)nc1C(=O)Nc1cccc(C(F)(F)F)c1 | -4.1% | 13.9% | 23.1µM* | 20.6µM* | -13.9% | 21.8
O=C1N[C@@H]2CCN(C(=O)c3ccc4ccccc4c3)[C@@H]2C(=O)N1c1ccc(F)cc1 | . | -23.7%[176 µM] | . | . | . | .
CCCCOc1ccc(CSC2=NCCN2)cc1[N+](=O)[O-] | -22.3% | -1.9% | 18.4µM* | 20.6µM* | ? | -99.0*
SMILES | HT1080 IDH1KD tx | ALOX12 inh | TDP1 cell CPT | DT40 TDP1 no CPT | HT1080NT lethal | IL-1B inflam inh
CCc1ccccc1NC(=O)C1CCN(C(=O)N2CCOc3ccccc32)CC1 | -1.8% | 3.9% | ? | 20.6µM* | 8.3% | 8.8
O=C(O)CNS(=O)(=O)c1ccc2c(c1)C(=O)c1cc(S(=O)(=O)NCC(=O)O)ccc1-2 | 3.2% | 0.0% | 8.4% | 6.1% | 7.1% | 10.2
CCOC(=O)C1CCN(C(=O)c2oc3ccc4c(c3c2C)C(O)CC2(CCCCC2)O4)CC1 (stereo unspecified) | -21.1% | -0.1% | ? | ? | -16.2% | 5.7
Cc1ccc(NC(=O)CSc2nc3ccc(Nc4nc(N5CCOCC5)nc(N5CCOCC5)n4)cc3s2)cc1 | 2.3% | -8.2% | ? | 18.4µM* | 0.4% | 20.7
COCOCCn1cc(CN2CCS(=O)(=O)N(Cc3ccc(-c4cccc(CO)c4)cc3)C(C(C)C)C2=O)nn1 (stereo unspecified) | 6.8% | -16.4% | ? | 20.6µM* | -2.0% | 25.2
COCCNC(=O)[C@H]1C[C@H](Oc2ccccc2)CN1C(=O)NCCc1ccccc1 | . | 32.0% | . | . | . | .
Cc1[nH]c(SCC(=O)NCCc2ccc3c(c2)OCCO3)nc1Cc1ccccc1 | . | -15.8% | . | . | . | .
CC(/C=C\C=C\c1ccccc1)=N\NC(=O)c1cncc(Br)c1 | -29.2% | ? | 7.31µM* | 7.31µM* | -12.7% | 0.0
O=C(c1cccc(F)c1)N1CCC[C@@]2(CCN(c3cccc(-c4ccccc4)c3)C2)C1 | . | 0.7%[57.4 µM] | 20.6µM* | 20.6µM* | . | .
